Source: PubChem BioAssay (EPA / NIEHS)
Values joined by “and” are separate entries in the source; they are usually repeats but may differ in a detail not shown here. Equal entries are not always repeated. The source holds several records for some structures; these can differ, active in one and inactive in another. Active and inactive are the calls of the source. The calls were made as follows: active = hit-call score of the fitted dose curve at least 0.9, where 1 is the maximum; inactive = score below 0.9.

Molecular target: Hypoxia-inducible factor 1-alpha (Homo sapiens) (UniProt Q16665)
Sequence (Q16665 whole entry, looked up): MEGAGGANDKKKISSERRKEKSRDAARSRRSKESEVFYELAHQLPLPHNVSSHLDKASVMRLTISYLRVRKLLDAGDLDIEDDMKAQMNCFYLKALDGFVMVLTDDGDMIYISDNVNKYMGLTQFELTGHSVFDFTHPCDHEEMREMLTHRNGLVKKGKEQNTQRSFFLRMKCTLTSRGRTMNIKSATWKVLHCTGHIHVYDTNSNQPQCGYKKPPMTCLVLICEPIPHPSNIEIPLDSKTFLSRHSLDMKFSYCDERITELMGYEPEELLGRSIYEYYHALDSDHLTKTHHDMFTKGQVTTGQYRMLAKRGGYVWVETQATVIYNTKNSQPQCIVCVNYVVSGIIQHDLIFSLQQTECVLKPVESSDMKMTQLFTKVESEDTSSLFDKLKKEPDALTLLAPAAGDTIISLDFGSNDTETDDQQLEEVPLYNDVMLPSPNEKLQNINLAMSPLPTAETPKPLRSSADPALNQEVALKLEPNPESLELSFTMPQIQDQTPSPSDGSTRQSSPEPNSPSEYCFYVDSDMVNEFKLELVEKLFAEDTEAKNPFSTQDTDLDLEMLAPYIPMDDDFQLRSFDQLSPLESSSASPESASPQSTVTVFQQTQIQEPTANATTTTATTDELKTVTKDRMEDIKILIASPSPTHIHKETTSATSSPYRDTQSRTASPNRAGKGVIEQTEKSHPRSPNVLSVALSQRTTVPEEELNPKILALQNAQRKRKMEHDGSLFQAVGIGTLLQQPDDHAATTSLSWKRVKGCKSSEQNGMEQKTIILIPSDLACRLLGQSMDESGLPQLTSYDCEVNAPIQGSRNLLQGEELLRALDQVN
Experiment: ATG_HIF1a_CIS: Attagene CIS-FACTORIAL HepG2 Assay for human Hypoxia Inducible Factor 1 (HIF1A) (AID 2282951)
Settings: HepG2 Attagene cis-factorial HIF1a reporter transcription; actives raise or lower the signal
Description: ATG_CIS is a cell-based, multiplexed-readout assay that uses HepG2, a human liver cell line, with measurements taken at 24 hours after chemical dosing in a 24-well plate.ATG_HIF1a_CIS is one of 52 assay component(s) measured or calculated from the ATG_CIS assay. It is designed to make measurements of mRNA induction, a form of inducible reporter, as detected with fluorescence intensity signals by Reverse transcription polymerase chain reaction (RT-PCR) and Capillary electrophoresis technology.Data from the assay component ATG_HIF1a_CIS was analyzed into 1 assay endpoint. This assay endpoint, ATG_HIF1a_CIS, was analyzed with bidirectional fitting relative to DMSO as the negative control and baseline of activity. Using a type of inducible reporter, measures of mRNA for gain or loss-of-signal activity can be used to understand the reporter gene at the transcription factor-level as they relate to the gene HIF1A. Furthermore, this assay endpoint can be referred to as a primary readout, because this assay has produced multiple assay endpoints where this one serves a reporter gene function. To generalize the intended target to other relatable targets, this assay endpoint is annotated to the dna binding intended target family, where the subfamily is basic helix-loop-helix protein.
Human liver HepG2 cells are transiently transfected with multiple reporter transcription units (MRTUs) in 6-well plates using FuGene 6 reagent (Roche; 3 ml FuGene/1 mg DNA). The MRTU constructs are regulated by a cis-regulating element (promoter). […] A major difference between the CIS and TRANS system is that in CIS activities of endogenous TFs are measured, whereas the TRANS assay evaluates changes in activities of exogenous, chimeric NR-Gal4 proteins. […] At the end of 24 hour incubation, total RNA was isolated using TriZol reagent (Invitrogen). The isolated RNA is then reverse-transcribed using oligo(dT) primer and Mo-MLV reverse transcriptase (Invitrogen) with DNAse I (Ambion) treatment for 30 min. The one-tenth of the produced cDNA was amplified by PCR using Taq DNA polymerase (Invitrogen) and two reporter sequence-specific primers. The PCR products were fluorescently labeled by primer extension with 6-arboxyfluorescein (6-FAM) 5'-labeled reporter sequence-specific primer (2 min at 95 C, 20 s at 68 C and 10 min at 72 C) and these products were digested with 5U of HpaI (New England Biolabs) for 2h at 37 C. The fragments were purified using Qiaquick PCR columns (Qiagen), analyzed on an ABI 3130xL genetic analyzer (Applied Biosystems) with peak positions identified by using a set of X-rhodamine (ROX)-labeled MapMarker1000 molecular weight standards (BioVentures). The raw capillary electrophoresis data was processed using Attagraph software (Attagene).

SMILES	AC50	outcome
CCO[Si](CCCNC(N)=O)(OCC)OCC	6.4 µM (active)	–
O=CCCCC=O	–	inactive
Clc1cc(Cl)c2c(c1)N=C1CCCCCN1C2	–	inactive
Cc1ccc2oc(CN(Cc3ccccc3)C(=O)Nc3c(F)cc(F)cc3F)c(-c3ccc(Cl)cc3)c2c1	–	inactive
O=C(OCCCCCCOC(=O)c1ccccc1)c1ccccc1	–	inactive
OCCO	51.2 µM (active)	–
O=C=NCCCCCCN=C=O	–	inactive
O=c1[nH]sc2ccccc12	8.86 µM (active)	–
O=C1c2ccccc2C(=O)N1CCc1noc(-c2ccc(CN3CCCCCC3)s2)n1	51.2 µM (active)	–
CN1C(=O)N(c2ccccc2Br)Cc2cnc(Nc3ccc4c(c3)OCC(CO)O4)nc21 (stereo not given)	9.59 µM (active)	–
Cc1oc2c(NC(=O)c3c(Cl)cccc3Cl)cccc2c1C(C)(C)O	37.8 µM (active)	–
CCN(Cc1cccc(S(=O)(=O)O)c1)c1ccc(C(=C2C=CC(=[N+](CC)Cc3cccc(S(=O)(=O)O)c3)C=C2)c2ccccc2S(=O)(=O)[O-])cc1	–	inactive
COCC(C)OCC(C)OCC(C)O (stereo not given)	–	inactive
Cc1c2ccccc2c(C)c2c1ccc1ccccc12	–	inactive
Cc1cc(F)ccc1-c1cc(N2CC[C@@H](O)[C@H]2CO)ncc1N(C)C(=O)C(C)(C)c1cc(C(F)(F)F)cc(C(F)(F)F)c1	–	inactive
COc1cccc([C@H](O)C2CCN(CCc3ccc(F)cc3)CC2)c1OC	27.4 µM (active)	–
O=C1CCC(C2CCCCC2)CC1	0.821 µM (active)	inactive
CC[C@H](NC(=O)c1cc(F)ccc1NS(=O)(=O)c1cccc2cccnc12)c1ccccc1	–	inactive
CCCCCCCCCCCC[N+](C)(C)C	–	inactive

SMILES	AC50	outcome
O=C(O)c1ccccc1C(=O)OCc1ccccc1	–	inactive
O=c1ccc2ccccc2o1	–	inactive
c1ccc(C[n+]2cccc3ccccc32)cc1	–	inactive
O=C(O)Cn1c(=O)n(Cc2ccc(Br)cc2F)c(=O)c2ccc(Cl)cc21	–	inactive
C[C@]12CC[C@@H]3c4ccc(O)cc4CC[C@H]3[C@@H]1CCC2=O	–	inactive
NCc1cccc(C2CCN(C(=O)c3ccc(C#Cc4ccccc4F)o3)CC2)c1	–	inactive
CCCCCCCC[Si](OCC)(OCC)OCC	57.3 µM (active) and 26.4 µM (active)	inactive
CN(C)c1ccc(C(=C2C=CC(=[N+](C)C)C=C2)c2ccc(N(C)C)cc2)cc1	–	inactive
CCCCCCCCOC(=O)c1cc(O)c(O)c(O)c1	16.9 µM (active)	–
O=C1O[C@H]([C@@H](O)CO)C(O)=C1O	–	inactive
CCN(CC)C(=O)c1cc(S(=O)(=O)Cc2ccccc2)c(N2CCC(c3ccccc3)CC2)cc1N(CC)CCN(C)C	3.7 µM (active)	–
O=C(O)c1ccccc1-n1cc(C(=O)O)c(=O)c2cc(Nc3c(F)cc(F)cc3Cl)c(Cl)cc21	–	inactive
O=c1c(-c2ccc(O)cc2)coc2cc(O)cc(O)c12	–	inactive
CC(C)(c1cc(Br)c(O)c(Br)c1)c1cc(Br)c(O)c(Br)c1	47.1 µM (active)	inactive
CC(C)(C)c1cc(/C=C2\SC(N)=NC2=O)cc(C(C)(C)C)c1O	–	inactive
CCCCCCCCCCCO	–	inactive
CCCOC(=O)c1cc(O)c(O)c(O)c1	65.1 µM (active)	–
Cc1cccc2ccccc12	–	inactive
